# Shown are actives, neighbours in structure and some others; about 7.9% of the full set was active somewhere.
# KB-V1 cytotox – kills drug-selected multidrug resistant KB-V1 cells. hit rate 3.4% among 400,000. Potency, µM (titrated, usually from 46.1 µM), usual class: cytotoxic. AID 1347076. KB-V1 MDR cells viability, CellTiter-Glo, 72 h; also: % is scaled to controls: 0 for no effect and ±100 for the full control effect; nearly all actives have a fitted effect of over 60% in size
#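 Potencies derive from concentration-effect curves fitted to normalized luminescence (CellTiter-Glo) of KB-V1 cells treated for 72 h at 37 degrees C in phenol-red-free DMEM containing 10% FBS.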
# HT1080NT lethal – kills 2HG-producing HT-1080-NT fibrosarcoma cells | HT-1080-NT fibrosarcoma viability, CellTiter-Glo ATP luminescence, 48 h | Potency, µM (highest dose often 46.1 µM), for the others: at the highest dose activity, negative = less viability, hits mostly cytotoxic | hit rate 1.6% among 360,000 | AID 686970;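 also: NT is the 2HG producing partner of a matched IDH1 knockdown line; 0% = DMSO-treated cells and -100% = media-only wells without cells; nearly all actives have a fitted effect of over 55% in size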
#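 HT-1080-NT; 750 cells/well; 5% FBS RPMI; 48 h compound, 37 degrees C; CellTiter-Glo luminescence; curve fitting and curve-class assignment.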
# SW480 rereplic – DNA re-replication induction in SW480 cells | hit rate 1.8% among 340,000 | SW480 DNA re-replication, Hoechst DNA content imaging, 48 h | Potency, µM (top dose mostly 46.1 µM), for the others: at the top dose re-replication activation, hits mostly activators | AID 624297; also: % of control where 0% means no effect; nearly all actives have a fitted effect of over 55% in size
#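 Image-based read-out: total Hoechst fluorescence of nuclei (405 nm excitation, 500-530 nm emission), with hits raising the fraction of high-intensity nuclei. SW480 colon cells incubated 48 hr with compounds at 37 C.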
# MCF10A rerep – induces DNA re-replication in MCF 10a normal breast cells. MCF 10A DNA re-replication, Hoechst nuclear intensity, 48 h. Potency, µM (highest dose often 46.1 µM), without a hit: at the highest dose activity, positive = re-replication, usual class: activators. hit rate 2.9% among 350,000; also: % of control where 0% means no effect; nearly all actives have a fitted effect of over 50% in size
# KB-3-1 tox – KB-3-1 parental cell cytotoxicity. Potency, µM (titrated, usually from 46.1 µM), hits mostly cytotoxic. hit rate 1.4% among 400,000. KB-3-1 viability, CellTiter-Glo ATP luminescence, 72 h. AID 1347075; also: % is scaled to controls: 0 for no effect and ±100 for the full control effect; nearly all actives have a fitted effect of over 60% in size
#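 KB-3-1 parental drug-naive adenocarcinoma cells in DMEM/10% FBS, incubated 72 h at 37 C with pin-transferred compounds across a concentration series. Viability by CellTiter-Glo luminescence; concentration-response curves fitted after normalization.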
# HT1080 IDH1KD tx – toxicity to HT-1080 IDH1 knockdown cells (counter line) | HT-1080 IDH1 knockdown viability, ATP luminescence, 48 h | Potency, µM (highest dose often 46.1 µM), inactives show top-dose activity, negative = toxicity, hits mostly cytotoxic | hit rate 2% among 360,000 | AID 686971;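 also: 0% = DMSO wells and -100% = cell-free medium wells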
#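 IDH1KD HT-1080 cells, 750/well, RPMI + 5% FBS; compound pinned after 2 h settling; 48 h, 37 °C; CellTiter-Glo luminescence; % activity normalised to DMSO and no-cell wells; curves fitted, classed by r2 and efficacy.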
# Starred values were filed as active, the others as inactive; i = inactive; ? = inconclusive; . = no result given; [ ] = dose if it differs, or a comment. Calls follow the shape of the dose curve; as a rule, active = well fitted curve in the direction sought with a large enough effect; inconclusive = small, poorly fitted or top-dose-only effect, or another doubt; inactive = no such curve, though single readings can be large; an effect the other way counts as inactive or inconclusive. Potency is read from the fitted curve at half-maximal effect.
SMILES,KB-V1 cytotox,HT1080NT lethal,SW480 rereplic,MCF10A rerep,KB-3-1 tox,HT1080 IDH1KD tx
Cc1noc(N)c1C(=O)Nc1ccccc1F,i,28.5%,-6.8%[9.22 µM],-3.4%,i,19.1%
CCOc1ccc(C(=O)c2ccccc2C(=O)O)cc1OCC,?,8.6%,-5.9%,2.2%,i,0.1%
Cc1cc(NC(=O)COc2cccnc2[N+](=O)[O-])no1,i,-2.0%,-1.6%,-1.4%,i,7.1%
COc1ccc(S(=O)(=O)NCc2cccnc2)cc1,i,-4.6%,9.8%,?,i,0.6%
COc1ccc(CC(=O)Nc2cc3oc4ccccc4c3cc2OC)cc1,i,-12.5%,2.9%,-2.3%,i,-12.5%
COc1ccc(NC(=O)CN2c3cccc4cccc(c34)S2(=O)=O)cc1,i,-1.8%,9.1%,-0.4%,i,-0.3%
CC(C)(C)c1ccc(-c2nc3cc(NC(=O)c4cc5ccccc5o4)ccc3o2)cc1,i,.,.,.,i,.
O=C(Nc1ccc2nc(-c3cccs3)c(-c3cccs3)nc2c1)N1CCOCC1,16.4µM*,-16.8%,23.1µM*,18.4µM*,i,?
CCCCNC(=O)CSc1nc2ccc(N3CCOCC3)cc2c(=O)n1CCc1ccccc1,0.581µM*,1.2%,-3.1%,5.3%,i,5.5%
Cn1c(=O)c2c(nc(Sc3ncccn3)n2Cc2ccccc2Cl)n(C)c1=O,23.1µM*,3.8%,-12.6%,?,i,0.3%
OCC1CCCN(c2ncnc3scc(-c4ccccc4)c23)C1 (stereo not given),i,-4.9%,-4.6%,-3.1%,i,-16.1%
CCN(CC)CCNC(=O)/C(=C/c1cn(CC)c2ccccc12)NC(=O)c1cc(OC)c(OC)c(OC)c1,i,-12.9%,-21.5%,0.651µM*,i,0.2%
O=C(O)CSc1nnc(-c2ccccc2)c(-c2ccccc2)n1,i,3.4%,18.6%,19.2%,i,0.2%
C(=N\NC1=Nc2cccc3cccc1c23)/c1cccnc1,16.4µM*,-18.1%,0.4%,?,i,-13.3%
O=C(Nc1nnc(S(=O)(=O)N2CCc3ccccc32)s1)c1ccccc1,i,.,.,.,i,.
O=S(=O)(c1ccc(N=C2NN=C(c3cc(F)ccc3F)CS2)cc1)N1CCOCC1,?,?,?,11.2%,?,16.4µM*
COc1ccc(Cl)cc1NC(=O)CC(=O)Nc1cc(Cl)ccc1OC,i,-20.0%,24.7%,22.8%,i,?
CC(C)n1c(C(=O)OCC(=O)NCc2ccc3c(c2)OCO3)cc2sccc21,i,?,7.6%,14.6µM*,i,-0.4%[9.24 µM]
Nc1ncnc2c1ccn2[C@H]1CN(Cc2ccc3c(c2)OCO3)C[C@@H](CO)O1,i,?,.,.,i,-0.2%
O=C(Nc1ccc(C(=O)N2CCCC2)cc1)c1ccccc1F,i,?,-4.1%,-16.8%,?,?
Cc1[nH]n(-c2ccccc2)c(=O)c1C(C[N+](=O)[O-])c1ccc(Br)cc1 (stereo not given),i,-25.9%,?,3.26µM*,i,-17.5%
Cc1nc(SCC(=O)NCc2ccco2)[nH]c(=O)c1C,?,?,?,23.1µM*,i,-20.1%
CSC1=NC(=O)/C(=C\c2cccc3ccccc23)S1,?,1.1%,3.9%,14.6µM*,i,-3.8%
COc1ccccc1/C=N\Nc1cn[nH]c(=O)c1Cl,8.2µM*,-28.6%,-38.1%,10.4%,i,?
Cc1ccc(CNC(=O)C2CC(c3cccc([N+](=O)[O-])c3)=NO2)cc1 (stereo not given),i,-9.7%,?,2.06µM*,i,-4.7%
SMILES,KB-V1 cytotox,HT1080NT lethal,SW480 rereplic,MCF10A rerep,KB-3-1 tox,HT1080 IDH1KD tx
O=C1CC(N2CCN(S(=O)(=O)c3ccc([N+](=O)[O-])cc3)CC2)C(=O)N1c1ccccc1F (stereo not given),i,-3.5%,2.7%,-4.8%,i,-0.4%
COc1cc(CNC(C)c2ccccc2)cc(Br)c1OCc1ccccc1 (stereo not given),?,16.4µM*,23.1µM*,?,?,?
O=C(Cn1c2ccccc2c(=O)c2ccccc21)Nc1ccccc1F,?,-2.1%,.,?,i,-24.1%
CCCN1CCC(=O)N(CCSc2ccc(OC)cc2)CC1,i,?,?,?,?,23.1µM*
CCOC(=O)Cc1csc(NC(=O)c2ccc(S(=O)(=O)N3CCCCC3)cc2)n1,14.6µM*,-17.5%,-4.7%,4.9%,i,-6.9%
COc1ccc(C(CC(=O)Nc2ccc(C)c(C)c2)N2Cc3ccccc3C2=O)cc1OC (stereo not given),?,.,.,.,i,.
CC(=O)c1ccc(NC(=O)C2CCC(C)(C(=O)O)C2(C)C)cc1 (stereo not given),i,2.2%,-7.1%,-3.7%,i,5.1%
Cc1sc(NC(=O)/C=C/C(=O)O)c(C(N)=O)c1-c1ccc(C(C)(C)C)cc1,i,?,?,20.6µM*,i,20.6µM*
CCCCNc1c2c(nc3c(-c4ccccc4)c(C)nn13)CCC2,23.1µM*,7.5%,-15.5%,21.2%,i,-4.9%
CCCCOc1ccc(NC(=O)CSc2ccc(C(=O)O)cn2)cc1,?,.,.,.,i,.
COc1ccc(S(=O)(=O)N2CCCC2CNC(=O)C(=O)NCCc2ccccc2)cc1 (stereo not given),4.61µM*,?,?,?,8.2µM*,18.4µM*
Cc1ccc(Cn2ncc3c(N4CCN(c5ccc(C)cc5)CC4)ncnc32)cc1,?,6.5%,2.0%,24.0%,i,-15.1%
Cc1ccc(NC(=O)c2ccc(S(=O)(=O)N3CCCC3)cc2)cc1,23.1µM*,-2.9%,0.3%,15.1%,i,-16.4%
CC1=C(SCc2ccccc2)C(=O)c2ccccc2C1=O,?,9.2µM*,3.66µM*,3.66µM*,?,25.9µM*
N#CC(OC(=O)c1ccccc1)c1ccccc1 (stereo not given),i,1.7%,-7.8%,6.4%,i,0.2%
COc1ccc(/C(C)=N/OCC(=O)Nc2nc3ccccc3s2)cc1OC,14.6µM*,8.0%,-115.1%,?,?,-3.1%
COc1ccc(OC)c(CNC(=O)CCn2nc(C)c3c(C)n(-c4ccccc4)nc3c2=O)c1,i,0.8%,-23.7%,-3.0%,i,10.1%

# Compound activity deposited in PubChem by National Center for Advancing Translational Sciences (NCATS).
